From PubChem
GDH-TPI counter-1 – inhibits GDH-TPI coupling enzymes, artifact for Mtb FBA screen; GDH-TPI coupled enzyme counterscreen, NADH absorbance; AID 588335; inhibition, % at 4.8 µM; hit rate 1.2% among 360,000; in the data active = inhibition above about 30%;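 note: 0% = DMSO wells and 100% = wells lacking the enzyme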
FBA Mtb inh – Mtb fructose-bisphosphate aldolase inhibition. P9WQA3. purified M. tuberculosis FBA, fluorescence read-out. inhibition, % at 1 µM. hit rate 2.3% among 360,000. AID 588726;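 note: 0% = vehicle and 100% = reference inhibitor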
Target sequence (P9WQA3 whole entry, looked up): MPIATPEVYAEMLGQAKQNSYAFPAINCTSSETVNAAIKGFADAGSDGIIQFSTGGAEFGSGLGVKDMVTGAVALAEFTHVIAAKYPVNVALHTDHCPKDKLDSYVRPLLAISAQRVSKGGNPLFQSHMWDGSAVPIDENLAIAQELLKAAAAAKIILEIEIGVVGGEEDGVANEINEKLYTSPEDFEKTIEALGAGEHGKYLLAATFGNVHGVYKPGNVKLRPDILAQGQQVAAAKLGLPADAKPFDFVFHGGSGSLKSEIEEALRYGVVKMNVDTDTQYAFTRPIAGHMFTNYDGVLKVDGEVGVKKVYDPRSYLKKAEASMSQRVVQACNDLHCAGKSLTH
Rv3671c inh – inhibits the M. tuberculosis serine protease Rv3671c; P9WHR9; inhibition, % at 5.96 µM; hit rate 0.048% among 320,000; in the data active = inhibition above about 38%;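 note: extracellular domain of Rv3671c used as enzyme; 0% = enzyme with DMSO and 100% = no enzyme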
Mtb betalactam – beta-lactam sensitization of Mtb H37Rv. inhibition, % at 25 µM. hit rate 0.27% among 330,000. M. tuberculosis H37Rv growth with meropenem, percent inhibition. AID 434955; call rule not given here;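 note: growth measured after seven days incubation then overnight dye step; 0% = bacteria only wells and 100% = bacteria with antibiotic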
RecA intein inh – inhibitors of M. tuberculosis RecA intein splicing; cell-free RecA intein splicing, fluorescence; inhibition, % (test concentration not listed); hit rate 0.75% among 290,000; in the data active = inhibition above about 30%;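 note: 0% = vehicle wells and 100% = reference inhibitor control wells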
Mtb UGM inh – Mtb UDP-galactopyranose mutase inhibition; purified UGM, fluorescence polarization probe displacement; inhibition, % at 10 µM; hit rate 0.06% among 320,000; in the data active = inhibition above about 10%, passing the limit was not always enough
Mtb FBA inh conf – Mtb FBA inhibition, confirmed | shares compounds with FBA Mtb inh | purified M. tuberculosis FBA, fluorescence read-out | inhibition, % at 1 µM | hit rate 78% among 5,600 | AID 651616;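 note: 0% = vehicle wells and 100% = reference inhibitor wells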
GDH-TPI counter-2 – counter-screen for M. tuberculosis FBA inhibitors: GDH-TPI coupled enzyme inhibition | shares compounds with FBA Mtb inh | GDH-TPI coupled enzyme counterscreen, fluorescence | inhibition, % at 1 µM | hit rate 81% among 5,600; in the data active = inhibition above about 10%
An asterisk follows results filed as active; . = not tested or not shown; + = active, no number. A selection: hits, their analogues and other compounds. The true share with any hit is near 4%. Cut-off read from the data, not from the text of the source, unless noted: active = inhibition above about 27%; inactive = the rest.

SMILES	GDH-TPI counter-1	FBA Mtb inh	Rv3671c inh	Mtb betalactam	RecA intein inh	Mtb UGM inh	Mtb FBA inh conf	GDH-TPI counter-2
COc1cccc(CNC(=O)C2(C)Oc3ccccc3NC2=O)c1 (stereo unspecified)	-0.4	1.4	3.0	-1.4	-1.4	1.7	.	.
CCOC(=O)c1sc(=S)n(-c2ccccc2OC)c1N	14.9	-3.1	-2.8	-5.3	-4.7	0.2	.	.
CN1CCN(CCCNC(=O)c2cn(C3CCCCC3)c(=O)c3c2c2ccccc2n3C)CC1	11.2	30.7*	-2.2	-1.8	2.0	2.3	36.9*	40.9*
Cc1cc(OCC(=O)NCc2cccnc2)c2c(C)cc(=O)oc2c1	11.8	68.2*	1.6	3.3	-3.2	-1.5	-6.1	-6.1
CC(Oc1cc2oc(=O)c3c(c2cc1Cl)CCC3)C(=O)NCCN1CCOCC1 (stereo unspecified)	24.4	12.5	-3.7	4.9	-1.6	-0.1	.	.
Cc1c(OCC(=O)N2CCC[C@@H]2C(=O)O)ccc2c3c(c(=O)oc12)CCC3	8.3	36.4*	3.8	3.3	18.9	2.6	93.2*	88.1*
CN(C)CCNC(=O)c1coc(=O)c(Br)c1	10.0	66.3*	0.6	-6.5	-1.9	1.5	+	+
CCN1C[C@@H]2[C@@H]3C(=O)N(C)C(=O)[C@@H]3[C@](CC)(C1=O)N2C(=O)c1ccc(C)cc1	2.5	1.4	.	.	.	.	.	.
Nc1c(C(=O)CSc2nc3ccccc3o2)c(=O)[nH]c(=O)n1C1CC1	7.6	4.5	-6.4	-8.2	.	0.9	.	.
CCc1cccc(Nc2c([N+](=O)[O-])cc(C(=O)N3CC(=O)Nc4ccccc43)cc2[N+](=O)[O-])c1	16.3	110.8*	2.4	-1.5	1.6	2.8	144.7*	102.7*
CCCN1C(=O)c2ccccc2NC1c1ccc(OC)cc1OC (stereo unspecified)	0.0	80.9*	1.1	8.9	0.0	-2.6	44.9*	43.1*
CN1CCN(c2oc(-c3ccc([N+](=O)[O-])cc3)nc2C#N)CC1	13.2	-1.0	-3.9	4.5	3.0	-2.9	.	.
Nc1cc(=O)[nH]c(SCC(=O)Nc2cccc(S(=O)(=O)N3CCCCC3)c2)n1	3.5	3.5	-21.4	0.1	.	0.4	.	.
O=C(NCc1ccccc1)N(Cc1cc2cc3c(cc2[nH]c1=O)OCCO3)CC1CCCO1 (stereo unspecified)	12.4	28.2*	.	.	-1.5	.	53.6*	52.0*
CC1(C(=O)NCc2cccs2)Cc2c(-c3ccc4c(c3)OCO4)ccnc2O1 (stereo unspecified)	-0.9	60.6*	.	.	.	.	53.3*	32.1*
CCCc1nc(N2CCOCC2)c(C#N)c2c1CCCC2	16.6	30.3*	0.4	3.8	7.2	0.0	168.5*	140.9*
Nc1nc(-c2ccco2)nn1C(=O)c1ccccc1	10.0	-1.5	12.6	-9.3	15.3	2.1	.	.
Cc1snc(S(=O)(=O)/C(C#N)=N/Nc2cccc(C(F)(F)F)c2)c1C#N	20.0	-7.7	-1.6	-4.6	-32.3	1.0	.	.
Cc1cc(=O)oc2c(C)c(OCC(=O)N3CCC(C(=O)O)(c4ccccc4)CC3)ccc12	12.8	35.1*	-3.1	-1.5	7.1	-1.2	8.2	-3.3
COc1ccc(-c2ccc(CCC(=O)O)n2C(C)C)cc1	13.0	32.1*	-8.0	8.0	-23.9	-2.3	163.2*	113.9*
CCOc1ccc(N2CC(C(=O)Nc3cc(OCC)c(N4CCOCC4)cc3OCC)CC2=O)cc1 (stereo unspecified)	5.2	5.0	.	.	.	.	.	.
S=C(Nc1ccc(Cl)cc1)N1CCN(C2CCCCC2)CC1	2.5	1.0	4.7	-12.7	3.6	0.8	.	.
CN(C)c1cc2c3ccccc3n(C)c2cc1N	14.9	71.2*	.	.	.	.	147.3*	134.2*
CCN(CC)CCCNC(=O)CCc1c(C)n(CC)c2cc(-c3ccccc3OC)nn2c1=O	-6.6	65.0*	-4.5	-0.5	-0.2	2.4	195.4*	118.2*
CCOC(=O)c1c(CSC(=N)N)n(C)c2cc(Br)c(OC(C)=O)cc12	1.6	-0.2	-2.6	2.3	25.2	0.0	.	.
SMILES	GDH-TPI counter-1	FBA Mtb inh	Rv3671c inh	Mtb betalactam	RecA intein inh	Mtb UGM inh	Mtb FBA inh conf	GDH-TPI counter-2
Cc1c(C)c2cc(Cl)c(O)c(CN3CCCCC3)c2oc1=O	.	.	-4.2	2.2	-29.9	-1.4	.	.
COc1cccc(C2C3=C(CCCC3=O)Nc3[nH]n(-c4ccccc4)c(=O)c32)c1 (stereo unspecified)	21.3	-0.2	-1.2	-0.2	0.2	-1.0	.	.
Clc1ccc2nc(-c3ccc(Cl)nc3)[nH]c2c1	13.8	36.0*	-7.8	12.2	2.6	-0.7	107.1*	81.7*
Clc1ccc2nc(-c3ccc4c(c3)OCO4)cn2c1	29.3	45.2*	-2.1	7.2	-0.2	0.9	+	+
CNC(=O)c1ccc(-c2ccc(F)cc2)s1	6.0	40.6*	-6.9	-4.8	-3.3	-2.6	115.3*	95.2*
Cc1cccc(C(=O)N=c2sccn2C)c1[N+](=O)[O-]	4.1	2.2	-10.5	-3.9	1.0	1.2	.	.
COc1ccc(CN2CCC(=O)N([C@H](CO)Cc3ccccc3)CC2)cc1OC	-1.3	12.6	10.6	-10.2	-1.2	0.5	.	.
COc1ccc(Cl)cc1C(=O)OCC(=O)c1c(N)n(C)c(=O)n(C)c1=O	-11.5	2.0	.	.	.	.	.	.
Cc1cc(Sc2nnc(N)s2)c2ccccc2n1	11.2	-21.5	-2.6	70.5	11.2	4.5	.	.
CC1=NN(c2cccc(F)c2)C(=O)/C1=C/c1ccc(N(C)C)cc1	16.8	0.8	-1.8	-0.9	0.7	-1.0	.	.
Nc1c(-c2ccccc2)c(CSc2nc3ccccc3[nH]2)nn1-c1ccc(Cl)cc1	3.8	-4.9	-14.1	2.5	15.8	-1.8	.	.
Cc1cc(OC(C)C(=O)NCc2ccccn2)c2c(C)c(C)c(=O)oc2c1 (stereo unspecified)	10.3	43.6*	-5.2	2.3	-0.9	-1.7	+	172.8*
Cc1ccn2cc(CCNC(=O)Cc3cccs3)nc2c1	1.4	22.5	7.5	-3.3	0.0	-2.8	.	.
CN1CCc2c1nc1ccccc1c2N (tested in a mixture with another compound)	8.9	28.9*	-4.2	4.1	-1.0	0.1	95.7*	82.7*
CCOC(=O)Nc1ccc2c(COC(=O)c3ccccc3O)cc(=O)oc2c1	20.0	56.4*	-6.0	14.7	-0.3	-0.6	37.8*	32.1*
COc1cc2oc(=O)c(CC(=O)N3C[C@H]4C[C@@H](C3)c3cccc(=O)n3C4)c(C)c2cc1Cl	19.6	44.9*	.	.	.	.	35.0*	28.3*
CCCc1cc(=O)oc2c(C)c(OCC(=O)NC3CC(C)(C)NC(C)(C)C3)ccc12	10.3	18.5	-6.7	-3.0	-0.5	-2.0	.	.
CC(=O)Nc1ccc(S(=O)(=O)Nc2cccc(-c3nc4ccccc4o3)c2)cc1	3.5	55.2*	-37.2	-3.9	-3.0	-1.3	57.7*	53.0*
CCOc1ccc(-c2cc(C(=O)NCc3cc(OC)cc(OC)c3)[nH]n2)c(C)c1	7.1	1.9	.	.	.	.	.	.
O=c1c2c(-c3ccccc3)csc2nc2c3ccccc3c(NCCN3CCOCC3)nn12	-0.3	28.7*	.	.	-6.0	.	93.9*	66.2*
CN(c1ccccc1)c1nc(N)c(C#N)c(CC#N)c1C#N	24.2	0.6	-3.2	-6.6	-2.2	1.2	.	.
Nc1nc2nc(-c3ccc(OCc4ccccc4)cc3)cc(C(F)(F)F)n2n1	12.8	36.1*	0.8	0.6	-12.0	-3.8	+	+
